# Data published in PubChem BioAssay AID799 (SRMLSC, 2007).
# Screen size: about 140,000 compounds; about 840 (0.6%) were called active. The list comes from a sample in which actives are over-represented; it also holds similar structures and randomly drawn compounds. Values without a mark were called inactive.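 Rule for the calls: active = viability gain under doxorubicin at or above a set limit, the compound median plus 3 SD (cut at about 4.7% in these data); inactive = the rest.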
# Assay: H69AR viability gain despite doxorubicin, primary screen, MRP-1 activator project, H69AR cells, CellTiter-Glo (AID 799);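 note: MRP-1 overexpressing cells given doxorubicin 25 µM after compound pretreatment; 18-22 h compound pretreatment then 72 h with doxorubicin before readout; 0% = doxorubicin-only wells and 100% = vehicle-treated cells without doxorubicin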
# Details: viability rescue, at 10 µM, active compounds read high
row,Compound,viability increase
1,COC(C(=O)NCc1ccccc1C)c1ccccc1 (stereo not given),-0.37%
2,COc1ccc(/C=C/C(=O)Nc2ccc3c(c2)OCCO3)cc1OC,-2.17%
3,CC(C)CN(C(=O)CN1CCN(S(=O)(=O)c2ccccc2)CC1)c1c(N)n(CC(C)C)c(=O)[nH]c1=O,0.86%
4,CCOc1ccc(Br)cc1CSC(=N)N,0.81%
5,CC1CCN(C(=O)c2ccc(CSc3ccc(Cl)cc3)cc2)CC1,-2.43%
6,CCOC(=O)C(NC(=O)CC(C)C)(Nc1sc2c(c1C(N)=O)CCCC2)C(F)(F)F (stereo not given),-2.1%
7,N/C(=N\OC(=O)N1c2ccccc2Sc2ccccc21)c1ccc(Br)cc1,-2.4%
8,Cc1c(Cl)cccc1NC(=S)NCc1ccc2c(c1)OCO2,-4.04%
9,CSCC[C@H](NC(=O)OC(C)(C)C)C(=O)N/N=C/c1cc2ccc(C)cc2nc1Cl,-3.12%
10,CN(C(=O)c1c(Cl)cnn1C)C12CC3CC(CC(C3)C1)C2,-1.48%
11,COc1ccc(C)cc1NC(=O)CCC(=O)Nc1nnc(C(F)(F)F)s1,1.24%
12,Cc1ccc(C(c2sc3nc(C)nn3c2O)N2CCN(c3ccc(F)cc3)CC2)cc1 (stereo not given),-2.22%
13,O=C(Cn1nnc(-c2ccccc2)n1)N/N=C/c1ccc(-c2ccc(Cl)cc2)o1,-1.7%
14,COc1ccc(-c2nn(-c3ccccc3)cc2C(=O)Nc2nccs2)cc1OC,-4.27%
15,Cc1[nH]n(-c2ccccc2)c(=O)c1/C=N/NC(=O)c1ccoc1C,-1.54%
16,CC(NC(=O)COC(=O)C1CCN(S(=O)(=O)c2ccccc2C(F)(F)F)CC1)c1ccccc1 (stereo not given),-1.86%
17,Cc1c(CCO)sc[n+]1CC(=O)OC12CC3CC(CC(C3)C1)C2,-0.72%
18,O=C(NCC(F)(F)F)Nc1nnc(C(F)(F)F)s1,7.12% (active)
19,CC1(C)CC(=O)C2=C(C1)N=C1SCCC(=O)N1C2c1ccc(C(F)(F)F)cc1 (stereo not given),9.27% (active)
20,O=C(NCCNc1ccc([N+](=O)[O-])cc1)c1cccc2c(Br)cccc12,1.47%
21,CN(C)S(=O)(=O)c1ccc(N2CCCC2=O)c([N+](=O)[O-])c1,-1.68%
22,COc1cc(C2C(N3C(=O)c4ccccc4C3=O)C(=O)N2c2ccc(C)c(C)c2)cc(OC)c1OC (stereo not given),-3.6%
23,CCOP(=O)(OCC)C(Nc1cccc(C)c1)c1ccc(F)cc1 (stereo not given),0.43%
24,OC(COc1ccc2c(c1)CCC2)CN1CCN(c2cccc(Cl)c2)CC1 (stereo not given),-3.05%

row,Compound,viability increase
1,Cc1ccc(OCC(=O)OC(C)CN(C)Cc2ccccc2)cc1 (stereo not given),-1.74%
2,CSCCC(NC(=O)c1cc([N+](=O)[O-])cc([N+](=O)[O-])c1)c1nc2ccccc2[nH]1 (stereo not given),-3.92%
3,Cc1cccnc1NC(=O)CSc1nnc(COc2ccc(C(C)C)cc2)n1C,0.08%
4,Cc1ccc(C(C[N+](=O)[O-])c2c(C)cc3ccccn23)cc1 (stereo not given),-4.62%
5,Cc1cc(C(=O)OCC(=O)Nc2ccc(F)c(F)c2)c(C)o1,7.91% (active)
6,Cc1[nH]c2ccccc2c1/C=N\NC(=O)Cn1nnc(-c2ccccc2)n1,3.22%
7,COc1ccc(NS(=O)(=O)c2ccc(NC(=O)C(C)(C(F)(F)F)C(F)(F)F)cc2)nn1,-0.72%
8,Cc1ccccc1NC(=O)c1ccccc1NS(=O)(=O)c1cccc2cccnc12,-3.17%
9,COc1ccc([N+](=O)[O-])cc1NC(=O)COC(=O)/C=C/c1ccco1,7.08% (active)
10,CCN(C(=O)CSc1ncn[nH]1)c1cccc2ccccc12,1.04%
11,Cc1ccc(NC(=O)c2cccs2)cc1S(=O)(=O)N(C)C,-1.25%
12,COc1ccc(-c2csc(NC(=O)CCCc3cccs3)n2)cc1,3.87%
13,Cc1ccc(C(=O)COC(=O)CCCC(=O)NC2CCCCC2)cc1[N+](=O)[O-],-1.8%
14,Cc1ccc(CN2C(=O)N/C(=C/c3cc(C)n(-c4ccccn4)c3C)C2=O)cc1,2.22%
15,CCCc1ccc(-c2c(C)sc(NC(=O)c3ccnn3C)c2C#N)cc1,-1.28%
16,Cc1nnnn1/C(=C\c1ccccc1)C(=O)OCC(=O)N1CC2(C)CC1CC(C)(C)C2 (stereo not given),-4.97%
17,CC(C)CNC(=O)COC(=O)/C=C/c1ccco1,1.16%
18,O=S(=O)(NCCSc1ccccn1)c1ccc(Cl)cc1,0.85%
19,COc1cc2c(cc1NC(=O)COC(=O)/C=C/c1ccccc1)oc1ccccc12,-4.74%
20,Cc1ccccc1N/C(SCc1ccc(Cl)cc1)=C(/C#N)C(N)=O,-2.62%
21,O=C(C1CC1)N1CCN=C1SCc1ccc(Cl)cc1,4.76% (active)
22,O=C(CSCc1ccc(Cl)cc1)N1CCN(Cc2ccc3c(c2)OCO3)CC1,5.45% (active)
23,O=S(=O)(Nc1ccc(Oc2ncccn2)c(Cl)c1)c1ccc(F)cc1,-2.28%
24,Cc1ccccc1NC(=O)CSC1=NCCN1,5.48% (active)

row,Compound,viability increase
1,CCc1nnc(NC(=O)CCC(=O)O)s1,0.72%
2,Cc1cccc2cc(CN(Cc3cccs3)C(=S)NCc3ccco3)c(=O)[nH]c12,5.98% (active)
3,Cc1ccc(C(=O)Cc2nnc(C)s2)cc1,-2.89%
4,O=c1[nH]cnc2c1c(-c1ccccc1)cn2-c1ccc(F)cc1,-1.33%
5,COc1ccc(C2CC(c3cccs3)=NN2C(=O)COC(=O)c2cc3ccccc3cc2O)cc1OC (stereo not given),-0.45%
6,C/C(=N/NC(=O)CSc1ccccn1)c1ccc([N+](=O)[O-])cc1,5.38% (active)
7,COC(=O)c1onc(-c2c(OC)cc(OC)cc2OC)c1C(=O)OC,1.1%
8,Cc1ccsc1C(=O)N/N=C/c1ccc([N+](=O)[O-])cc1,0.85%
9,Cc1cc(C(=O)N/N=C/c2cc([N+](=O)[O-])cc(C)c2O)n[nH]1,5.47% (active)
10,Cc1ccc(C2C3=C(Nc4[nH]n(-c5ccccc5)c(=O)c42)c2ccccc2C3=O)cc1 (stereo not given),-0.43%
11,Cc1cc(/C=C2/NC(=O)NC2=O)c(C)n1-c1cccnc1,-1.48%
12,COc1cccc(/C=N\NC(=O)C2=NNC(=O)C2C)c1O (stereo not given),8.24% (active)
13,O=C1N/C(=C/c2cccn2-c2ccccc2)C(=O)N1c1cccc(Cl)c1,-0.22%
14,Cc1ccc(NC(=S)NCc2ccccc2Cl)c(C)c1,-3.43%
15,COc1cccc(/C(C)=N/Nc2ncc(Cl)cc2Cl)c1,-1%
16,C/C(=N/NS(=O)(=O)c1ccccc1)c1ccc(NC(=O)C(F)(F)F)cc1,-0.61%
17,O=C(COC(=O)Cc1ccc(F)cc1)Nc1cc(S(=O)(=O)N2CCOCC2)ccc1N1CCCC1,0.15%
18,CCOC(=O)c1cnc2ccc(F)cc2c1Nc1ccc2c(c1)OCCO2,-1.56%
19,Cc1c(Cl)cccc1NC(=O)CC1SC(=NCC2CCCO2)NC1=O (stereo not given),2.61%
20,Cc1noc(/C=C/N(C)C)c1S(=O)(=O)N1CCCC(C(=O)NCc2ccco2)C1 (stereo not given),8.37% (active)
21,COC(=O)c1ccccc1NC(=O)CSc1ccccn1,-0.18%
22,CC(C)c1nnc(NC(=O)C2CCCN2S(=O)(=O)c2ccc(Cl)cc2)s1 (stereo not given),-0.99%
23,COc1ccc([N+](=O)[O-])cc1NC(=O)CCc1ccccc1,-1.62%
24,O=C(N/N=C/c1ccc(Br)o1)c1cncc(Br)c1,-1.78%

row,Compound,viability increase
1,Cc1ccc(S(=O)(=O)N(Cc2ccc(Cl)cc2)c2ccccc2C(=O)NCc2cccnc2)cc1,-2.38%
2,CC(C)(C)NC(=O)COC(=O)c1cc(Br)ccc1Cl,1.61%
3,Cc1ccc(-n2[nH]c(C)c(/C=N/NC(=O)c3cccc([N+](=O)[O-])c3)c2=O)cc1C,-4.06%
4,COc1cc2c(cc1/C=C1/NC(=O)N(c3ccccc3)C1=O)OCO2,0.58%
5,Cc1ccccc1NC(=O)CNc1ccccc1N1CCCCC1,-3.04%
6,O=C1[C@@H]2C(Cc3ccc(O)cc3)NC3(C(=O)Nc4ccc(F)cc43)[C@@H]2C(=O)N1c1ccc(F)cc1 (stereo not given in full),5.18% (active)
7,COc1ccc(OC)c(-c2c(=O)n(OCc3ccccc3Br)c3ccccc3[n+]2[O-])c1,-1.16%
8,COC(=O)CN1C(=S)N(c2ccccc2)C(=O)C1CC(=O)Nc1ccc(Cl)cc1 (stereo not given),-1.37%
9,Cn1nccc1CNC(=O)c1ccnn1C,10.8% (active)
10,CCn1c(NC(=O)c2nn(C)cc2Br)nc2ccccc21,-2.46%
11,CC(C)(C)N(Cc1ccccc1)C(=O)COC(=O)CCc1c[nH]c2ccccc12,-1.32%
12,COc1ccc2nc(NC(=O)[C@@H]3CCCN3C(=O)c3cccs3)sc2c1,-1.42%
13,Cc1ccc(Oc2cc(NC(=O)CCCn3nc(C)c([N+](=O)[O-])c3C)cc([N+](=O)[O-])c2)cc1,-2.6%
14,Cc1cccc(C)c1NC(=O)CSc1ccc([N+](=O)[O-])cn1,-2.01%
15,CS(=O)(=O)N(CC(=O)N1CCN(Cc2ccc3c(c2)OCO3)CC1)c1ccc2c(c1)OCO2,-1.42%
16,CC(C)(C)c1ccc(C(=O)CSc2ncn[nH]2)cc1,9.85% (active)
17,O=C(NCc1ccccc1Cl)C1CCC(CNc2c(N3CCCCC3)c(=O)c2=O)CC1 (stereo not given),-1.61%
18,FC(F)(F)c1cc(-c2ccco2)nc(NCc2ccc(Cl)cc2)n1,-0.53%
19,N=C(N)SCc1cccc2ccccc12,8.11% (active)
20,Cc1ccc(-c2c(C)n([O-])c3c([n+]2=O)CCC3)cc1,-0.22%
21,O=C(Cc1ccccc1)Nc1cccc(C(=O)N/N=C/c2ccco2)c1,-0.32%
22,Cc1ccc(OCc2nnc(SC3CCc4ccccc4C3=O)n2C)cc1 (stereo not given),7.21% (active)
23,CCC1(C)Cc2c(sc3nnn(CC(=O)Nc4ccc(Cl)cc4)c(=O)c23)CO1 (stereo not given),9.27% (active)
